Source: PubChem BioAssay
Hits are enriched below; roughly 1.7% of the tested compounds scored in any of these assays.
RXFP1 antagonist: blocks the human relaxin receptor RXFP1 | activity change, negative = inhibition, % at 57.5 µM | HEK293-RXFP1, relaxin-stimulated cAMP HTRF, 30 min; stronger effect = lower value | Q9HBX9 | 350,000 compounds, 0.59% hits | AID 1259400;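 active means activity change of -60% or lower, but not beyond a set lower limit; inconclusive means change between -60% and -40%, or beyond the set limit; inactive means change above -40%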
Target sequence (Q9HBX9 whole entry, looked up): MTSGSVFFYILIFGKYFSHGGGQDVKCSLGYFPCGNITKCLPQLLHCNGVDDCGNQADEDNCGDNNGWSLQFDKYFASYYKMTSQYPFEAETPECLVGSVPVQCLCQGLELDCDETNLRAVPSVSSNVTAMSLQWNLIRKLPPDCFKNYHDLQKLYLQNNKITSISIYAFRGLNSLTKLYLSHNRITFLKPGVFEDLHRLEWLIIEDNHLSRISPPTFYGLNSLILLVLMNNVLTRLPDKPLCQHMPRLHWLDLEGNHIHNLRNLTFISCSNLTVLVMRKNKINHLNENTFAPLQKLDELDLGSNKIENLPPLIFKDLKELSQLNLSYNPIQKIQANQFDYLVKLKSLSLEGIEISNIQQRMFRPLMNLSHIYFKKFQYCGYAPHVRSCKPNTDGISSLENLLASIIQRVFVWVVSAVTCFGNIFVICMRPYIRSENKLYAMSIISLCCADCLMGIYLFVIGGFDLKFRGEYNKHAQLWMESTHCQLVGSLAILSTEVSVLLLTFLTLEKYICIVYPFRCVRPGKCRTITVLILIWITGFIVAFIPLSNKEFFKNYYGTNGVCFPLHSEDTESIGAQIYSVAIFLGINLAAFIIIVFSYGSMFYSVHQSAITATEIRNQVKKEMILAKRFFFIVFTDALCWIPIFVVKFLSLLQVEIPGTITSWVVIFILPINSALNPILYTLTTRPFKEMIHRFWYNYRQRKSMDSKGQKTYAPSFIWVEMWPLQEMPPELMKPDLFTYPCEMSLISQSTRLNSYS
KCNH2 WT inh: KCNH2 (human, wildtype) channel inhibition; Q12809; U2OS, BacMam KCNH2, thallium flux FluxOr; stronger effect = lower value; activity change, % at 1.84 µM; 340,000 compounds, 0.37% hits;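 active means maximum activity change below -70%; inconclusive means maximum activity change between -70% and -50%; inactive means maximum activity change above -50%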
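U2OS cells were transduced with wild-type KCNH2 virus (2.03 x 10^8 / mL) for 4 h at room temperature, then cultured overnight at 37 C. Thallium flux was read with FluxOr dye. Rate constants were normalized to DMSO controls.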
RXFP1 ag: agonists of human relaxin receptor RXFP1. Q9HBX9. HEK293T-RXFP1 cAMP TR-FRET, 30 min; response scale: percent of porcine relaxin response, buffer zero. Potency, µM (top dose mostly 57.5 µM), without a hit: top-dose activation, most hits filed as activators. 370,000 compounds, 0.3% hits; active means well fitted activation curve with a large enough effect; inconclusive means small, poorly fitted or top-dose-only effect; further: potency means the concentration at half of the fitted maximal effect; nearly all actives have a fitted effect of over 60% in size
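HEK293T cells stably expressing RXFP1 were pretreated with the PDE4 inhibitor Ro 20174, exposed to compounds for 30 min at 37C, lysed, and cAMP was read by TR-FRET. Data normalized to buffer (basal) and 29 nM porcine relaxin (100%).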
KCNH2 3.1 block: blocks the human KCNH2 3.1 channel isoform. U2OS KCNH2 3.1, thallium flux FluxOr; stronger effect = lower value. activity change, % (tested at about 1.8 µM). 340,000 compounds, 0.95% hits. AID 720553;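 active means maximum activity change below -70%; inconclusive means maximum activity change from -70% to -50%; inactive means maximum activity change above -50%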;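 further: thallium influx rate constant from kinetic fluorescence after stimulation buffer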
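Steps: virus added to U2OS suspension (4 h, RT, dark); medium with 10% FBS added, cells plated, 37 C overnight; FluxOr/Red40 loading buffer 45 min RT; stimulation buffer, 2 min kinetic read; rate constant normalized.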
pAkt inh: Akt phosphorylation inhibition | Neuro2A IGF-stimulated pAkt S473 HTRF, 20 min; stronger effect = lower value | activity change, % for hits at 50 µM | 360,000 compounds, 0.32% hits; in the data active means activity change below about -80%; inconclusive means mostly about -51% to -80%
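Neuro2A cells in DMEM with 0.5% FBS, overnight at 37 deg C, given compound at single 50 µM final, then IGF (6 nM final) for 20 min at 37 deg C. Lysed; phospho-Akt Ser473 by HTRF after 24 h, 665/615 ratio.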
Numbers without * were called inactive. On the % scale 0 is the no-effect control and ±100 the full control effect.

What do the screens show for `CCCCC(=O)NC(c1ccc(Cl)cc1Cl)c1ccc2cccnc2c1O` (stereo not drawn)?
RXFP1 antagonist: -37; KCNH2 WT inh: 4; RXFP1 ag: -2%; KCNH2 3.1 block: 11; pAkt inh: inactive

How did O=C(CSc1nc(-c2ccc(Cl)cc2)[nH]c(=O)n1)Nc1cccc(Cl)c1 do in these assays?
RXFP1 antagonist: -70*; KCNH2 WT inh: -12; RXFP1 ag: 0%; KCNH2 3.1 block: 3; pAkt inh: inactive

What do the screens show for `c1ccc(OCCOCCN2CCN(C(c3ccccc3)c3ccccc3)CC2)cc1`?
RXFP1 antagonist: -26; KCNH2 WT inh: -78*; RXFP1 ag: -1%; KCNH2 3.1 block: -86*; pAkt inh: inactive

What do the screens show for `Cc1ccc2nc(C)c(C(=O)N/N=C/c3cccs3)cc2c1`?
RXFP1 antagonist: -1; KCNH2 WT inh: -2; RXFP1 ag: -1%; KCNH2 3.1 block: -149*; pAkt inh: inactive

What do the screens show for `CN(C)c1ccc(/C=N/NC(=O)c2nnn(-c3nonc3N)c2CN2CCCCCC2)cc1`?
KCNH2 WT inh: 7; KCNH2 3.1 block: -38; pAkt inh: inactive

Results for COc1cc(C2NC(=O)NC(O)(C(F)(F)F)C2C(C)=O)cc(OC)c1OC (stereo not drawn) ?
RXFP1 antagonist: -9; KCNH2 WT inh: -186*; RXFP1 ag: 1%; KCNH2 3.1 block: -3; pAkt inh: inactive

How did CCOC(=O)N1CCN(C(=O)c2cc3c(s2)-c2ccccc2OC3)CC1 do in these assays?
KCNH2 WT inh: -15; RXFP1 ag: inconclusive; KCNH2 3.1 block: 5; pAkt inh: inactive

What do the screens show for `Cc1ccc(Cl)c2c1=NC(=O)C=2c1[nH]c(=S)[nH]c1O`?
RXFP1 antagonist: -109*; KCNH2 WT inh: 4; RXFP1 ag: 0%; KCNH2 3.1 block: 3; pAkt inh: inactive

What do the screens show for `CCCCCC(=O)NC(=S)Nc1ccc(N2CCCCC2)c(Cl)c1`?
RXFP1 antagonist: -2; KCNH2 WT inh: 6; RXFP1 ag: 1%; KCNH2 3.1 block: -5; pAkt inh: inactive

What do the screens show for `COc1ccc2c(c1)sc1nc(-c3ccccc3)cn12`?
RXFP1 antagonist: -21; KCNH2 WT inh: -2; RXFP1 ag: 0%; KCNH2 3.1 block: -40; pAkt inh: inactive

What do the screens show for `Cc1ccc(C(=O)N/C(=C\c2ccc(F)cc2)C(=O)NCc2ccncc2)cc1`?
RXFP1 antagonist: 2; KCNH2 WT inh: -50; RXFP1 ag: 0%; KCNH2 3.1 block: -90*; pAkt inh: inactive

How did CNCCCOc1ccc2c(c1)CCC2 do in these assays?
RXFP1 antagonist: 16; KCNH2 WT inh: 9; RXFP1 ag: -1%; KCNH2 3.1 block: -3; pAkt inh: inactive

How did CCCN(CCC)c1ccc(CC(=O)NC(C)Cc2ccccc2)cc1 (stereo not drawn) do in these assays?
RXFP1 antagonist: 6; KCNH2 WT inh: -4; RXFP1 ag: 0%; KCNH2 3.1 block: -2; pAkt inh: inactive

What do the screens show for `CC(C)(C)C(=O)N1CCN(c2ccnc3cc(Cl)ccc23)CC1`?
RXFP1 antagonist: 0; KCNH2 WT inh: 5; RXFP1 ag: 0%; KCNH2 3.1 block: -32; pAkt inh: inactive

How did c1cnc(SCCOc2ccc3c(c2)CCC3)nc1 do in these assays?
RXFP1 antagonist: -4; KCNH2 WT inh: 10; RXFP1 ag: 1%; KCNH2 3.1 block: 7; pAkt inh: -117%*

Results for CCCCn1cc(S(=O)(=O)c2ccc(CC)cc2)c(=O)c2cc(F)c(N3CCCC(C)C3)cc21 (stereo not drawn) ?
RXFP1 antagonist: -3; RXFP1 ag: 0%

Results for Cc1nn(-c2ccccc2)c(Oc2ccc(F)cc2)c1/C=N/n1cnnc1 ?
RXFP1 antagonist: 3; KCNH2 WT inh: -8; RXFP1 ag: 1%; KCNH2 3.1 block: -5; pAkt inh: inactive

What do the screens show for `COc1ccc(N2CCN(C(CNC(=O)COc3ccccc3)c3ccco3)CC2)cc1` (stereo not drawn)?
RXFP1 antagonist: -14; KCNH2 WT inh: -2; RXFP1 ag: -1%; KCNH2 3.1 block: -3; pAkt inh: inactive

How did O=C(Nc1ccccc1F)Nc1ccccc1Br do in these assays?
RXFP1 antagonist: 6; RXFP1 ag: 3%; KCNH2 3.1 block: 11; pAkt inh: inactive
